According to PubChem BioAssay:
Calls of active or inactive are those of the source.

Columns and labels:
[1] = target: Albumin (Bos taurus) (UniProt P02769); assay: bovine serum albumin binders on microarray, profiling panel, artefact control for SMM control protein annotation, biochemical, small-molecule microarray, Alexa647 label, 635/667 nm fluorescence (AID 1118); conditions: BSA-A647 binding, fluorescence 635 nm, higher = more signal;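 also: score merges 667 nm emission intensity and signal-to-noise per printed compound spot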
Sequence of Albumin (Bos taurus) (P02769 whole entry, looked up): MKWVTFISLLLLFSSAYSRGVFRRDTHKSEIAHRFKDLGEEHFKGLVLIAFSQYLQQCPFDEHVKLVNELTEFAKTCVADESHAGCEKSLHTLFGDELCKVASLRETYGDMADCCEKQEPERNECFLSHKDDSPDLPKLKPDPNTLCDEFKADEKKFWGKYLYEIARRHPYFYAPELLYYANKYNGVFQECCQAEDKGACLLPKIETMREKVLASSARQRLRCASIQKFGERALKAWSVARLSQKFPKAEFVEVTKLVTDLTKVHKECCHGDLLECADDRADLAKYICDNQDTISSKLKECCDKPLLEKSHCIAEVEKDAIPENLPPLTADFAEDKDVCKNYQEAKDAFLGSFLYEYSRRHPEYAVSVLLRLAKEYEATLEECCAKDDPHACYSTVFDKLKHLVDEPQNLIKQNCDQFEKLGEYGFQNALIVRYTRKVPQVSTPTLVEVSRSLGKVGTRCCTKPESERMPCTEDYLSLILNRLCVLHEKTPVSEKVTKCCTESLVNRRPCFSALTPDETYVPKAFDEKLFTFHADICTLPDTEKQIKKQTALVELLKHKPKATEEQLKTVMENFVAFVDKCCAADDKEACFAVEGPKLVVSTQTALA

[2] = small-molecule microarray binders of probe aXIP, primary screen, biochemical, NeuroSMM set, 635/667 nm fluorescence (AID 1119); conditions: higher = more signal, called active from +8 up or from −8 down;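 also: probe is the protein aXip251-270 applied at 1 µg/mL to compound-printed slides; binding of probe to printed compounds measured as 667 nm fluorescence plus signal to noise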
[3] = small-molecule binders of probe aNOTCH3, primary screen, biochemical, small-molecule microarray, 635/667 nm fluorescence (AID 1120); conditions: higher = more signal;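 also: probe is a biotin-tagged antibody raised against NOTCH3 rather than NOTCH3 protein; score merges spot fluorescence near 667 nm with spot signal to noise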
[4] = small-molecule binders of probe aNOTCH2, primary screen, biochemical, small-molecule microarray, 635/667 nm fluorescence (AID 1121); conditions: higher = more signal;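 also: score merges feature fluorescence read at 667 nm with its signal to noise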
[5] = target: Carbonic anhydrase 2 (Homo sapiens) (UniProt P00918); assay: CAII small-molecule binders, profiling panel, biochemical, small-molecule microarray, Alexa647-labelled CAII (AID 1122); conditions: CAII-A647 binding fluorescence, higher = more signal
[6] = COS7 lysate on small-molecule microarray, probe aHis, 635 nm (AID 1123); conditions: COS7 cell lysate, fluorescence, higher = more signal;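 also: z-score combines 667nm fluorescence intensity with signal-to-noise per printed compound spot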
[7] = compound binding in COS7 lysate, probe aLAP1, primary screen, cell lysate, small-molecule microarray (AID 1124); conditions: probe aLAP1, fluorescence, higher = more signal;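 also: lysate comes from COS7 cells expressing LAP1 and is applied at 0.3 µg/mL; score merges spot fluorescence near 667 nm with signal-to-noise over triplicate slides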
[8] = tested on: Sam68 (KHDRBS1); assay: Sam68 small-molecule binders, primary screen, biochemical, small-molecule microarray, 635 nm fluorescence (AID 1125); conditions: small-molecule microarray binding, higher = more signal;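 also: score merges 667 nm channel intensity with signal to noise over triplicate slides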
[9] = tested on: Chordin-like protein 2 (CHRDL2); assay: CHRDL2 small-molecule binders, primary screen, biochemical, small-molecule microarray, 635 nm fluorescence (AID 1126); conditions: small-molecule microarray binding, fluorescence 635 nm; higher = more signal;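 also: printed compound slides probed with Chrdl2 protein at 4 µg/mL for 1 h at 4 C; score merges 667 nm emission intensity with signal to noise over three replicate slides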
[10] = target: Concanavalin-A (Canavalia ensiformis) (UniProt P02866); assay: ConA small-molecule binders, primary screen, artefact control for SMM control protein annotation, biochemical, small-molecule microarray, Alexa647 label, 635 nm (AID 1127); conditions: ConA-A647 binding fluorescence, higher = more signal;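 also: z combines 667 nm emission intensity with signal-to-noise across three replicate slides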
Sequence of Concanavalin-A (Canavalia ensiformis) (P02866 whole entry, looked up): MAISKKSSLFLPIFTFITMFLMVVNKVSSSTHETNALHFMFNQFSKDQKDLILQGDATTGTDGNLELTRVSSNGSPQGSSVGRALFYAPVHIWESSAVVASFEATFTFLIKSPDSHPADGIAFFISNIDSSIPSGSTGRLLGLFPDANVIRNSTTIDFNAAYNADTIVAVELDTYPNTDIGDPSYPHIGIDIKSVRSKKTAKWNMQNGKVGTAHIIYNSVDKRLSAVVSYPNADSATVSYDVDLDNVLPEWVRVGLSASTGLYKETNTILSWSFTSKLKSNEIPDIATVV

COCCOC(=O)N1C(=O)[C@@]2(c3cc(C#CC4=CCCCC4)ccc31)[C@H](C(=O)N1CCN(c3ncccn3)CC1)[C@H]1C(=O)O[C@H](c3ccccc3)[C@H](c3ccccc3)N1[C@@H]2c1ccccc1OCCO
composite z-score [1]: 0.768 | composite Z-score [2]: 0.0421 (inactive) | composite z-score [3]: 0.0433 | composite z-score [4]: -0.0928 | composite z-score [5]: 0.169 | composite z-score [6]: 1.8 | composite z-score [7]: 0.35 | composite z-score [8]: 1.31 | composite z-score [9]: 0.277 | composite z-score [10]: 1.11

CCOC(=O)C1=CC[C@@H](c2ccccc2)N(S(=O)(=O)c2ccc(C)cc2)[C@H]1C#N
composite z-score [1]: 0.721 | composite Z-score [2]: 0.718 (inactive) | composite z-score [3]: 0.213 | composite z-score [4]: 0.0362 | composite z-score [5]: 0.76 | composite z-score [6]: 1.67 | composite z-score [7]: 0.254 | composite z-score [8]: 1.2 | composite z-score [9]: -0.232 | composite z-score [10]: 1.15

CCCCCN1CC=CC23O[C@@H]4C=CCOC(=O)[C@@H]4[C@H]2C(=O)N(CCCCCO)[C@@H]3C1=O (stereo not given in full)
composite z-score [1]: 0.994 | composite Z-score [2]: 0.358 (inactive) | composite z-score [3]: -0.137 | composite z-score [4]: -0.146 | composite z-score [5]: 0.854 | composite z-score [6]: 0.263 | composite z-score [7]: 0.0344 | composite z-score [8]: -0.172 | composite z-score [9]: -1.31 | composite z-score [10]: -0.56

COc1ccc(C#Cc2ccc3c(c2)[C@]2(C(=O)N3)[C@H](c3ccc(OCCO)cc3)N3[C@H](c4ccccc4)[C@H](c4ccccc4)OC(=O)[C@H]3[C@@H]2C(=O)O)cc1
composite z-score [1]: -0.0067 | composite Z-score [2]: -0.221 (inactive) | composite z-score [3]: 1.18 | composite z-score [4]: -0.0907 | composite z-score [5]: 0.653 | composite z-score [6]: 3.18 | composite z-score [7]: 0.811 | composite z-score [8]: 1.3 | composite z-score [9]: 0.234 | composite z-score [10]: 0.761

COCCOC(=O)N1C(=O)[C@@]2(c3cc(C#CC4(O)CCCCCC4)ccc31)[C@H](c1ccc(OCCO)cc1)N1[C@H](c3ccccc3)[C@H](c3ccccc3)OC(=O)[C@H]1[C@@H]2C(N)=O
composite z-score [1]: 0.119 | composite Z-score [2]: 0.189 (inactive) | composite z-score [3]: 0.0876 | composite z-score [4]: -0.0907 | composite z-score [5]: 0.3 | composite z-score [6]: 0.615 | composite z-score [7]: 0.519 | composite z-score [8]: 1.3 | composite z-score [9]: 0.986 | composite z-score [10]: 1.17

CC(C)C[C@H]1NC(=O)[C@H](Cc2ccccc2)NC(=O)[C@@]23C(=O)N[C@@H](Cc4ccccc4)C2[C@H](C)[C@@]2(C)O[C@H]2C3/C=C/C/C=C\CNC1=O (stereo not given in full)
composite z-score [1]: -0.235 | composite Z-score [2]: 0.63 (inactive) | composite z-score [3]: -0.0077 | composite z-score [4]: -0.153 | composite z-score [5]: 0.535 | composite z-score [6]: 1.14 | composite z-score [7]: 0.495 | composite z-score [8]: 1.3 | composite z-score [9]: 0.937 | composite z-score [10]: 0.738

Cc1ccc(S[C@]2(C(=O)NCCCN(C)C)CC(=O)N(Cc3ccccc3Cl)[C@@H]2c2ccc(CO)cc2I)cc1
composite z-score [1]: -0.153 | composite Z-score [2]: 0.153 (inactive) | composite z-score [3]: -0.136 | composite z-score [4]: -0.142 | composite z-score [5]: 0.815 | composite z-score [6]: 0.429 | composite z-score [7]: 0.0345 | composite z-score [8]: -0.406 | composite z-score [9]: -0.697 | composite z-score [10]: -0.708

CC(C)N1CC=CC23O[C@@H]4C=CCCOC(=O)C4[C@H]2C(=O)N(CCCCCO)[C@@H]3C1=O (stereo not given in full)
composite z-score [1]: 0.62 | composite Z-score [2]: 0.23 (inactive) | composite z-score [3]: -0.214 | composite z-score [4]: -0.153 | composite z-score [5]: 0.853 | composite z-score [6]: 0.19 | composite z-score [7]: 0.543 | composite z-score [8]: -0.411 | composite z-score [9]: -0.654 | composite z-score [10]: 0.878

COc1ccc(CCNC(=O)[C@@]2(Sc3ccc(C)cc3)CC(=O)N(C(C)C)[C@@H]2c2ccc(CO)cc2)cc1
composite z-score [1]: 0.566 | composite Z-score [2]: 0.397 (inactive) | composite z-score [3]: -0.39 | composite z-score [4]: -0.124 | composite z-score [5]: 0.7 | composite z-score [6]: 0.239 | composite z-score [7]: 0.0112 | composite z-score [8]: -0.346 | composite z-score [9]: -2.15 | composite z-score [10]: -0.277

O=C1N(Cc2ccccc2)c2ccccc2[C@H]2OC(c3ccc(OCCCO)cc3)=N[C@@]12Cc1ccccc1
composite z-score [1]: -0.465 | composite Z-score [2]: 1.19 (inactive) | composite z-score [3]: 0.0271 | composite z-score [4]: -0.131 | composite z-score [5]: 0.606 | composite z-score [6]: 2.42 | composite z-score [7]: 1.1 | composite z-score [8]: 1.3 | composite z-score [9]: 0.41 | composite z-score [10]: 1.06

CCN(CC)c1ccc(N2CC=CC34O[C@@H]5C=CCOC(=O)[C@@H]5[C@H]3C(=O)N(CCCO)[C@@H]4C2=O)cc1 (stereo not given in full)
composite z-score [1]: -0.997 | composite Z-score [2]: 0.547 (inactive) | composite z-score [3]: -0.0971 | composite z-score [4]: -0.14 | composite z-score [5]: 0.862 | composite z-score [6]: 1.4 | composite z-score [7]: -0.39 | composite z-score [8]: 0.425 | composite z-score [9]: -0.773 | composite z-score [10]: -1.74

NC(=O)NCC#Cc1ccc2c(c1)[C@]1(C(=O)N2)[C@H](C(=O)N2CCCCCCC2)[C@H]2C(=O)O[C@H](c3ccccc3)[C@H](c3ccccc3)N2[C@@H]1c1ccc(O)cc1
composite z-score [1]: 0.408 | composite Z-score [2]: -0.573 (inactive) | composite z-score [3]: 1.38 | composite z-score [4]: 0.796 | composite z-score [5]: 0.341 | composite z-score [6]: 1.2 | composite z-score [7]: 0.624 | composite z-score [8]: 1.07 | composite z-score [9]: 1.2 | composite z-score [10]: 1.09
